# Test results as given in paper PMC4336329 (PLoS ONE, 2015).
# Among all 310,000 compounds or so, about 14,000 (4.5%) showed an effect of 50% or more. Effects have a minus sign here. The entries come from a sample that favours strong results as a whole.
# Biological target: human ether-à-go-go-related gene (hERG) potassium channel (human, UniProt Q12809)
# Assay: primary screen, population patch clamp on CHO cells stably expressing hERG; higher = less effect of the substance
# 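Also: peak tail current of the secondary pulse compared with the same well before compound.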
# Sequence of human ether-à-go-go-related gene (hERG) potassium channel (Q12809 whole entry, looked up): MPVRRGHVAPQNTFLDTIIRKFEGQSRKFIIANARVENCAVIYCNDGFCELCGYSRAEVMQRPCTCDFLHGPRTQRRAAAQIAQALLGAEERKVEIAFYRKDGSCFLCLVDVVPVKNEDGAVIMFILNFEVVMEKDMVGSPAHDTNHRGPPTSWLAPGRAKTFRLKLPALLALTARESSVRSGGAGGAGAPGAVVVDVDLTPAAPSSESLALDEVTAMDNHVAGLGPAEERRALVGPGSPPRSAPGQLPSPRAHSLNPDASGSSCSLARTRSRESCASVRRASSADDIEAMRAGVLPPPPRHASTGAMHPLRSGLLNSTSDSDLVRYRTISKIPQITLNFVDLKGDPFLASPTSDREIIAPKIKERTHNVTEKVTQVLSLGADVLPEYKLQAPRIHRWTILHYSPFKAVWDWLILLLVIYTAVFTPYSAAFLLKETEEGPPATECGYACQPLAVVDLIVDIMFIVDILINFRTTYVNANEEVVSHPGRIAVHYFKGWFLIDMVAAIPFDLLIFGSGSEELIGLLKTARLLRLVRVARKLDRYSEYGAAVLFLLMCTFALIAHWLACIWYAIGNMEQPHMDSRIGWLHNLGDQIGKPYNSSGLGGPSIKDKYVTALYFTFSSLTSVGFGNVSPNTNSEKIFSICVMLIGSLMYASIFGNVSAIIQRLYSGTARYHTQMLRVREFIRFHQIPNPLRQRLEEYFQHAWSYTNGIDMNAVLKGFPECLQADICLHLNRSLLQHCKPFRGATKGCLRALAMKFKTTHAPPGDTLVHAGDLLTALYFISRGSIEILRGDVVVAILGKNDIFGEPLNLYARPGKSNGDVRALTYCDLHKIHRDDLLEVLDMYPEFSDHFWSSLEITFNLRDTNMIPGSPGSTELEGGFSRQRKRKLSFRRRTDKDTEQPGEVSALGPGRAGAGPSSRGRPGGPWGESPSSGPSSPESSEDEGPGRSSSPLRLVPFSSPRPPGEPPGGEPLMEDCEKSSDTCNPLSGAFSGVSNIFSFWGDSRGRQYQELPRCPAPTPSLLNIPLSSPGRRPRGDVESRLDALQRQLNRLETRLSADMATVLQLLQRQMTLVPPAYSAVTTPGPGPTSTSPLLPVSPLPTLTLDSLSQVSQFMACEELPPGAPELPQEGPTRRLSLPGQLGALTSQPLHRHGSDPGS
row,Structure (SMILES),"hERG current change (%, negative = inhibition) at 10uM"
1,OCC1(CC2CCCCO2)CCN(C/C=C/c2ccccc2)CC1 (centres unmarked),-46%
2,COc1ccc(C(=O)N2CCN(c3ccc(C)c(C)c3)CC2)cc1OC,-6.14%
3,CN(C)CCCCOc1cccc(Br)c1.O=C(O)C(=O)O,-23.7%
4,COc1ccc(C(=O)Nc2cc([N+](=O)[O-])ccc2N2CCCC2)cc1,-1.57%
5,COc1ccc(OC)c(CCNC(=O)c2ccc(CS(=O)Cc3ccc(Cl)cc3)o2)c1 (centres unmarked),-31%
6,COc1ccc(CNc2c(CO)cnc3c2cnn3C)cc1,-13%
7,Cc1ccc(C(=O)c2c3ccc(C(F)(F)F)cc3nn2CCC(N)=O)cc1,-5.81%
8,Cc1ccc(CNC(=O)/C=C/C(=O)O)cc1,-15.4%
9,CCOCCCNC(=O)C(NC(=O)c1ccccc1O)c1ccccc1 (centres unmarked),7.92%
10,COc1ccc(S(=O)(=O)N2CCN(CCOc3ccc(Br)cc3)CC2)cc1OC,-12.8%
11,CC(=O)Nc1ccc(Oc2ccc(NC(C)=O)c(NC(C)=O)c2)cc1,1.5%
12,C[C@@H]1NC(=O)c2cc([N+](=O)[O-])cc(I)c2NCC[C@@H](C(N)=O)NC(=O)[C@H](CC(N)=O)NC1=O,11.2%
13,O=C(OCC#CCSc1nnc(-c2ccccc2)o1)c1cccs1,-17.7%
14,CSc1oc(-c2ccc(F)cc2)nc1S(=O)(=O)c1ccc(F)cc1,3.51%
15,CCN1CCN(c2ccc(S(=O)(=O)N3CCOCC3)cc2NC(=O)c2ccc(C)c(C)c2)CC1,-40%
16,c1ccc(Cc2noc(CN3CCC(CN4CCOCC4)CC3)n2)cc1,4.64%
17,O=C(CN1CCN(S(=O)(=O)c2ccc(Br)cc2)CC1)N/N=C/c1ccco1,-56.9%
18,O=C(OCc1ccc([N+](=O)[O-])cc1)C1CCN(S(=O)(=O)c2ccccc2)CC1,-37.3%
19,Cc1cc(/C(=N/O)C(C)(C)NO)ccc1Cl,5.73%
20,COc1ccc(/C=C2\CCc3ccccc3C2=O)cc1CN1CCOCC1,-33.6%
21,O=C(Nc1cccc(Cl)c1)c1ccc(-n2cncn2)c([N+](=O)[O-])c1,-35%
22,O=C(Cn1ncc2c3ccccc3n(Cc3ccccc3)c2c1=O)NCCCN1CCCC1,-72.5%
23,CC(=O)COC(=O)C1=NN(c2ccccc2)C(=O)CC1,23.7%
24,Cc1ccc2c(c1)C1CN(C)CCC1N2C(=O)COc1ccc(N(C)S(=O)(=O)c2cccs2)cc1 (centres unmarked),-52.9%

row,Structure (SMILES),"hERG current change (%, negative = inhibition) at 10uM"
1,CCC1CCCCN1CCCn1c(=S)[nH]c2ccccc2c1=O (centres unmarked),-56.2%
2,COc1ccc(-n2nnnc2SCC(=O)Nc2nc3c(s2)CCCC3)cc1,9.26%
3,CN(C)Cc1c(C(=O)N/N=C/c2ccncc2)nnn1-c1nonc1N,3.67%
4,CCc1nn2c(=O)cc(COC(=O)c3cc(Cl)c(OC)c(OC)c3)nc2s1,-69.5%
5,O=C(O)C(=O)O.O=C(c1ccccc1)c1ccc(OCCCCN2CCCCC2)cc1,-52.6%
6,Cc1ccc([N+](=O)[O-])cc1NC(=O)c1ccc2c(c1)OCO2,11.4%
7,CCC(CC)C(=O)N1CC(=O)Nc2ccc(F)cc2C1c1ccc(F)cc1 (centres unmarked),-27.8%
8,COc1cccc(N2CCN(C(=O)CCSCc3ccccc3F)CC2)c1,-57.9%
9,Cc1ccc2c(c1)C(c1ccccc1)N(C(=O)c1ccc(Br)o1)CC(=O)N2 (centres unmarked),-56.9%
10,O=C1CCCC2=C1C(c1ccccc1)n1c(s/c(=C/c3cccc(F)c3)c1=O)=N2 (centres unmarked),16%
11,COc1ccc(Cl)cc1NC(=O)CN(C)C(=O)c1ccc(OCc2ccccc2)c(OC)c1,6.49%
12,CCOC(=O)N1CCN(C(=O)C2CCCN(S(=O)(=O)c3ccc(F)cc3)C2)CC1 (centres unmarked),-10.1%
13,C/C(=N\Nc1nc(C(C)(C)C)cs1)c1ccccc1,16.4%
14,CC(C(=O)Nc1ncn[nH]1)N1C(=O)c2ccccc2C1=O (centres unmarked),17.4%
15,COc1ccc(S(=O)(=O)N2CCCCCC2)cc1C(=O)N(C)Cc1cccs1,-40.5%
16,Oc1ccc(/C=N/N2CCN(Cc3ccccc3)CC2)cc1,7.33%
17,Cl.O=C(NCCN1CCOCC1)c1ccc(Cl)c(S(=O)(=O)N2CCCCCC2)c1,-40.1%
18,COc1ccc(S(=O)(=O)Cc2ccc(C(=O)N3CCN(c4cccc(C)c4C)CC3)o2)cc1,-30.6%
19,O=C1CN(C(=O)c2cc3ccccc3oc2=O)C(c2ccccc2)c2cc(F)ccc2N1 (centres unmarked),-33.9%
20,CC1CCN(S(=O)(=O)c2ccc(NC(=O)CN3CCN(c4ccccc4)CC3)cc2)CC1,-58.2%
21,CCOC(=O)Cc1csc(NC(=O)C(C)c2ccc([N+](=O)[O-])cc2)n1 (centres unmarked),-55.9%
22,Cc1ccc2oc(=O)c(/C=C(\O)C(C)(C)C)nc2c1,17.1%
23,Cc1cc(-c2nnc(CSc3nnc(NC(=O)c4ccc(C(C)(C)C)cc4)s3)o2)ccc1[N+](=O)[O-],4.92%
